Data as given in the supplement of paper PMC11732987, “Enantioselective OTUD7B fragment discovery through chemoproteomics screening and high-throughput optimisation” (Communications Chemistry, 2025).

Experiments:
Experiment in all cases: log2 ratio of Biotin-Ahx-Ub-VS probe labelling (fragment/DMSO); higher = less target engagement (more negative = stronger competition), active = hit call of the paper (q ≤ 0.05, log2 ratio ≤ -1)
Conditions in all cases: compound concentration: 200 uM; treatment time: 3 h
ALG13 = biological target: T1, ALG13 (UniProt Q9NP73)
T1 sequence (whole entry): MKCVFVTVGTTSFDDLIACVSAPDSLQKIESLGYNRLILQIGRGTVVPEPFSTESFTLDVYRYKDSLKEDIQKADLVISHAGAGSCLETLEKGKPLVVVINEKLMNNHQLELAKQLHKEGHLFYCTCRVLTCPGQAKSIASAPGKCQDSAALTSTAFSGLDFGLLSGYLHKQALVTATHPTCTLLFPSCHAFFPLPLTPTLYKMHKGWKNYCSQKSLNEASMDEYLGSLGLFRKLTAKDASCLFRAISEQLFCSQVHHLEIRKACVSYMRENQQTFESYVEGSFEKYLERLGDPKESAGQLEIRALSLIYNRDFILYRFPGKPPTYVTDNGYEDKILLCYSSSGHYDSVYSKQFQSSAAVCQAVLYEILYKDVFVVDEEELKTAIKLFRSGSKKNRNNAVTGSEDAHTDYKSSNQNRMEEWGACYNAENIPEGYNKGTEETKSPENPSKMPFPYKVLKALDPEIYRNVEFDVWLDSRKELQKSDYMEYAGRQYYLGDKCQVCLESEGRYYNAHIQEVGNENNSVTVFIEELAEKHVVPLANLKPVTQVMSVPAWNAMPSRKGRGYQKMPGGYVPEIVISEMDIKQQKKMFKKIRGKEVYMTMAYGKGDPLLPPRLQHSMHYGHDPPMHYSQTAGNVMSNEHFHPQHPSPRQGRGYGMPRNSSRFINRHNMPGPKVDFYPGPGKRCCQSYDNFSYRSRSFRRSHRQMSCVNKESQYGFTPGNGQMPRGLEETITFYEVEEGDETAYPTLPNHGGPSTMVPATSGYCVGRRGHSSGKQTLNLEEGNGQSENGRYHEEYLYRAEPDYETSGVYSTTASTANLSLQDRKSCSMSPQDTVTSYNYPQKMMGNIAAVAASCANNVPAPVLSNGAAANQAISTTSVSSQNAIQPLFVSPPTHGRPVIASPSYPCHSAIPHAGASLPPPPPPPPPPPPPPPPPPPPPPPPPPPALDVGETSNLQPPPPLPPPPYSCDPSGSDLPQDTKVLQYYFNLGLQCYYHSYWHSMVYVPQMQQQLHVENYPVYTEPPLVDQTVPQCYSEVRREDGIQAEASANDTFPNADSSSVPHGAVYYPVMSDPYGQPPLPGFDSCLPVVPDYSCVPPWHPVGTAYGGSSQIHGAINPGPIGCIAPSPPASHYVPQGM
How it was run: (§1)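 HEK293T lysate (495 µg per sample, in Tris/CHAPS/IGEPAL buffer with protease inhibitors) was treated in triplicate with fragment at 200 µM or with DMSO for 3 h. It was then treated with Biotin-Ahx-Ub-VS (0.5 µM final) for 1 h. Labelled DUBs were NeutrAvidin-enriched, digested with LysC and trypsin, and run by diaPASEF LC-MS/MS. Spectronaut label-free quantities were global-median-normalised. Values are average log2 ratios fragment/DMSO by unpaired t-test, using proteins with ≥2 unique peptides.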

ATXN3 = ATXN3 (UniProt P54252)
How it was run: as §1

BAP1 = biological target: T2, BAP1 (UniProt Q92560)
T2 sequence (whole entry): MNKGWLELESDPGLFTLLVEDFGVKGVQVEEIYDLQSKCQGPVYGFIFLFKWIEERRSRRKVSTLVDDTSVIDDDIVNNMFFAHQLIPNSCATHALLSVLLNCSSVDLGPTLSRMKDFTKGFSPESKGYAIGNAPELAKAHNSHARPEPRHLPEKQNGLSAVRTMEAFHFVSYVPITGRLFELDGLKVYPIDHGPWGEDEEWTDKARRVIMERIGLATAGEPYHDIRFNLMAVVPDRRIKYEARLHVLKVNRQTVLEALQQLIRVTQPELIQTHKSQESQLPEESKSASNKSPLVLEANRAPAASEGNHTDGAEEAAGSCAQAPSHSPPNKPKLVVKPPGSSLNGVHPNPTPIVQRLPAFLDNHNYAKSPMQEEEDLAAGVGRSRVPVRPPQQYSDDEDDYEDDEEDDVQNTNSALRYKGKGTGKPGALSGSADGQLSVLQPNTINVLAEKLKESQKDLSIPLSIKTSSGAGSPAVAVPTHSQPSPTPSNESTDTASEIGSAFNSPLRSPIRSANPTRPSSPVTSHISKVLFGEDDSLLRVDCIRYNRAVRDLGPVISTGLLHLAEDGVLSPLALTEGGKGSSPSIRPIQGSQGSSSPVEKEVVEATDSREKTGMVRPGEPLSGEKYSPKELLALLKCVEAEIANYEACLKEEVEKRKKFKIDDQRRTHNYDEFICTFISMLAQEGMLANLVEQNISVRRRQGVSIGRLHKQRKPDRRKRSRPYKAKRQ
How it was run: as §1

EIF3F = EIF3F (UniProt O00303)
How it was run: as §1

EIF3H = EIF3H (UniProt O15372)
How it was run: as §1

FAM105A = biological target: T3, FAM105A (UniProt Q9NUU6)
T3 sequence (whole entry): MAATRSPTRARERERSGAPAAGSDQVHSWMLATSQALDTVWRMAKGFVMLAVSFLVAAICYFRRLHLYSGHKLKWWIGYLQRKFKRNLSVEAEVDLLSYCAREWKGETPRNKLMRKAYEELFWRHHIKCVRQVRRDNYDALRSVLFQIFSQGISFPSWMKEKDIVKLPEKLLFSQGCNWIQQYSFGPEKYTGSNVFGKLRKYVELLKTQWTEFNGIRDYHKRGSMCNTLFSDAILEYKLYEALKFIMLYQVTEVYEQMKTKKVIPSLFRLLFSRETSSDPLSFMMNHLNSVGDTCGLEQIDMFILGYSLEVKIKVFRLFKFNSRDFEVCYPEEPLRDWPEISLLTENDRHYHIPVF
How it was run: as §1

OTUB1 = OTUB1 (UniProt Q96FW1)
How it was run: as §1

OTUD4 = biological target: T4, OTUD4 (UniProt Q01804)
T4 sequence (whole entry): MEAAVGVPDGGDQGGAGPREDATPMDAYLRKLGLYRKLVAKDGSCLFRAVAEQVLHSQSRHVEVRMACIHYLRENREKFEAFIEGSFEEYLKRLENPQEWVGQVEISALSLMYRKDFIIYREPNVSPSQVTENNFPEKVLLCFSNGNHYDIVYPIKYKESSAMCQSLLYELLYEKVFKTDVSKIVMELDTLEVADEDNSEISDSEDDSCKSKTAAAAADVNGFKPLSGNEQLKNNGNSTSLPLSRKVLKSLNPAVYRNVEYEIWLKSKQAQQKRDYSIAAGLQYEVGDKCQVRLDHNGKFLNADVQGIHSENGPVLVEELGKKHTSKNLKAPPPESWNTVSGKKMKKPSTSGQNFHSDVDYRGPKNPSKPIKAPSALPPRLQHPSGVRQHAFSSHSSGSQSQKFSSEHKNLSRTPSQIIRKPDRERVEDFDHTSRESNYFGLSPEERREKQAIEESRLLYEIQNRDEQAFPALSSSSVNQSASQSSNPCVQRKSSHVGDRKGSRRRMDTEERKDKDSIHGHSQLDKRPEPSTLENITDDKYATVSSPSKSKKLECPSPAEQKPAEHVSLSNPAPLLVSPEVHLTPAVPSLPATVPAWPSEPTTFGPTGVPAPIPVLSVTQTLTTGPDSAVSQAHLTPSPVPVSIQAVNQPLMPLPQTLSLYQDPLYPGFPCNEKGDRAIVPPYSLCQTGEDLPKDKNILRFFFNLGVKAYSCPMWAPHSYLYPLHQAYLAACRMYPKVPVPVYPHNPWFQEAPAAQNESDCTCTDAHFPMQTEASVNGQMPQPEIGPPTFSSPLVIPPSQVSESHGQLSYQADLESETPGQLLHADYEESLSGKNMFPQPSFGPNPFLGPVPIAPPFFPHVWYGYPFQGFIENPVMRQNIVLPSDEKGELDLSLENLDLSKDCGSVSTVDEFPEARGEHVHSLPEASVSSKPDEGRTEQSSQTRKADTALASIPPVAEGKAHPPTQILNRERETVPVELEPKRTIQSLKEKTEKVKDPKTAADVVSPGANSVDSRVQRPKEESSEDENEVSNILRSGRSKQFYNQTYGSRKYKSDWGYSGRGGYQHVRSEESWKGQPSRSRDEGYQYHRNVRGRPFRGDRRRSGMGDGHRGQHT
How it was run: as §1

OTUD5 = biological target: T5, OTUD5 (UniProt Q96G74)
T5 sequence (whole entry): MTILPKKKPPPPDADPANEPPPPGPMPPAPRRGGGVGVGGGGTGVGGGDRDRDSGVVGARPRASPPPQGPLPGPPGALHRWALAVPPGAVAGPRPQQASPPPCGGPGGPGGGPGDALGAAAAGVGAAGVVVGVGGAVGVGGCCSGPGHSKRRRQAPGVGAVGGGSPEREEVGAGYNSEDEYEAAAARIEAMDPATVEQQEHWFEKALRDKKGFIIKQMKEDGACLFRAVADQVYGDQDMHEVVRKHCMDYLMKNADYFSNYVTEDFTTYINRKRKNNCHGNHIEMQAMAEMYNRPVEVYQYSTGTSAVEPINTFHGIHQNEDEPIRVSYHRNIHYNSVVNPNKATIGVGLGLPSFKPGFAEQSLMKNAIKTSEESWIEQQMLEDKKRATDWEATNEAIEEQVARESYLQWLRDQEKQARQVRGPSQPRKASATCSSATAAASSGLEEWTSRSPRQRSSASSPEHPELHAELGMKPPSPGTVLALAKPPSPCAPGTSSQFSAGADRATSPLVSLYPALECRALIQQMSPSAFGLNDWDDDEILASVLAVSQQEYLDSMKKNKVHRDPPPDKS
How it was run: as §1

Measured: log2 ratio of Biotin-Ahx-Ub-VS probe labelling

Sequence of EIF3F (O00303 whole entry): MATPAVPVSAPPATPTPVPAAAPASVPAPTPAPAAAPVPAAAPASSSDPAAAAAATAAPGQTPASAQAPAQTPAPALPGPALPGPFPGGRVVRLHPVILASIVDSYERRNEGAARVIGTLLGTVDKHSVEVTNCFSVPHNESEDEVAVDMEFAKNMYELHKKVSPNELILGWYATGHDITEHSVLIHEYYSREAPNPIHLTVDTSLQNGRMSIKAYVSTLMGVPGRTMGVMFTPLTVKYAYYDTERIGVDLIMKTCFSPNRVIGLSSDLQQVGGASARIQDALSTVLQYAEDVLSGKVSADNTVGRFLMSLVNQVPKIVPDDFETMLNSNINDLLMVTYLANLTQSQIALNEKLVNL
Sequence of OTUB1 (Q96FW1 whole entry): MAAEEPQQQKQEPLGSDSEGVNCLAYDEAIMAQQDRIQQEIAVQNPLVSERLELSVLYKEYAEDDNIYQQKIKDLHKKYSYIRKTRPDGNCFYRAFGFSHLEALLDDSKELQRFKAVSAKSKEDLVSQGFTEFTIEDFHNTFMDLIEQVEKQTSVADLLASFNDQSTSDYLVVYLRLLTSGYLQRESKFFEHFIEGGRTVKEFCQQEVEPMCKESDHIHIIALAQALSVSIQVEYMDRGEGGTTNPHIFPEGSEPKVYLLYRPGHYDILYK
Sequence of ATXN3 (P54252 whole entry): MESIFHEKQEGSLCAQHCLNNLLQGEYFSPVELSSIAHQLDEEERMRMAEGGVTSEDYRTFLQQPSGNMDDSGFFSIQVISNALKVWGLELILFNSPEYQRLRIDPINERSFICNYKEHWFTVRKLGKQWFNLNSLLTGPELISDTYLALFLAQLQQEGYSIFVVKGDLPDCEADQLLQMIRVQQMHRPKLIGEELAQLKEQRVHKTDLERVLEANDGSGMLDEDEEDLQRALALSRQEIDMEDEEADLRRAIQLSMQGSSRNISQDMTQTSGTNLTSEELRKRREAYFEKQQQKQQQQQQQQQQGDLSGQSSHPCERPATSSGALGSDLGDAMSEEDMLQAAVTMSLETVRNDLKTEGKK
Sequence of EIF3H (O15372 whole entry): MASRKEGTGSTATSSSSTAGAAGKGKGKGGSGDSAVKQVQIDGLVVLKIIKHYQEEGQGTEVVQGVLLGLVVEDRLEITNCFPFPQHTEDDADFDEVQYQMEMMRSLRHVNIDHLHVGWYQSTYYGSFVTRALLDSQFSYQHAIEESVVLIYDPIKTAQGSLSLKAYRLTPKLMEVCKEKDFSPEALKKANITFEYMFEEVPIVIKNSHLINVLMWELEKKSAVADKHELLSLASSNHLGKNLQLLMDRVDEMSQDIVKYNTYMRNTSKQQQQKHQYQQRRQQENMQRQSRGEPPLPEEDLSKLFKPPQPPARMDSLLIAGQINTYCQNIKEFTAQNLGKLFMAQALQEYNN

N#Cc1cnn(-c2ccccc2)c1NC(=O)CCl
inactive: ALG13 0.0569 | EIF3F -0.258 | EIF3H 0.233 | FAM105A -0.0309 | OTUB1 -0.0957 | OTUD4 -0.641 | OTUD5 -0.526
active: ATXN3 -1.2 | BAP1 -4.3
